Bioassay records (PubChem BioAssay)
Cruzain Triton = cruzain (T. cruzi) inhibition with detergent; purified cruzain, Z-FR-AMC fluorescence, 0.01% Triton; Potency, µM, hits mostly inhibitors; hit rate 0.43% among 200,000; AID 1478; further: nearly all actives have a fitted effect of over 40% in size
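Z-FR-AMC hydrolysis (2 uM substrate) by cruzain (1.5 nM) monitored kinetically at ex 360/em 450 nm after 15 min room-temperature compound exposure; 0.01% Triton X-100, pH 5.5, 5 mM DTT.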
Cruzain inh noDet = inhibitors of Trypanosoma cruzi cruzain without detergent; P25779; purified cruzain, Z-FR-AMC fluorescence, no detergent; Potency, µM, hits mostly inhibitors; hit rate 2.3% among 200,000; AID 1476; further: nearly all actives have a fitted effect of over 40% in size
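Purified cruzain at 1.5 nM, pre-incubated 15 min with compound at room temperature in 100 mM sodium acetate pH 5.5, 5 mM DTT, 0.00005% Triton X-100. Reaction started with 2 uM Z-FR-AMC; AMC fluorescence increase over 60 s gives rate.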
Papain counter = counter-screen for cruzain inhibitors: papain inhibition. shares compounds with Cruzain Triton. purified papain, Z-FR-AMC fluorescence cleavage. Potency, µM, most hits filed as inhibitors. hit rate 41% among 410; further: nearly all actives have a fitted effect of over 35% in size
Target sequence (P00784 whole entry, looked up): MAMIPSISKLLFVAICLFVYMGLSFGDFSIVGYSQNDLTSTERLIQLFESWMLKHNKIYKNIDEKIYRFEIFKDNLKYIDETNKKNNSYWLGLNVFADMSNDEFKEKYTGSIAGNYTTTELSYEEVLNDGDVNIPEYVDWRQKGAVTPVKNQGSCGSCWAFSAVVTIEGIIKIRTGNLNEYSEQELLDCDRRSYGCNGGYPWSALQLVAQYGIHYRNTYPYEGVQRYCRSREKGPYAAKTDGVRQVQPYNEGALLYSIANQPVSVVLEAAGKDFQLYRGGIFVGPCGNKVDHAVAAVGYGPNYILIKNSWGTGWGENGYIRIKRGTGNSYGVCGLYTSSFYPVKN
Hits are given with their value; 0 = inactive; ? = inconclusive; - = no result given. In the library only some 2.4% were active in any assay of this set; here they are far more common. The call rests on the fitted dose curve; in most records, active means well fitted curve in the direction sought with a large enough effect; inconclusive means small, poorly fitted or top-dose-only effect, or another doubt; inactive means no such curve, though single readings can be large; an effect the other way counts as inactive or inconclusive.

SMILES	Cruzain Triton	Cruzain inh noDet	Papain counter
C[C@@H](NC(=O)/C(C#N)=C/c1ccc(O)c(O)c1)c1ccccc1	0	0	-
Cn1c(/C(C#N)=C/c2ccc(C(F)(F)F)cc2)nc2ccccc21	0	0	-
Cc1ccc(CN(Cc2cc3cc4c(cc3[nH]c2=O)OCCO4)Cc2nnnn2Cc2ccco2)cc1	20µM	0	0
CCc1ccc(NC(=O)Cn2c(SCc3ccc(C)cc3)nc3ccncc32)cc1	-	-	0
O=C(NCCc1nc2ccccc2n1CCCOc1ccccc1)C1CCCCC1	-	-	0
CCOc1ccc(-c2cc3nc(C4CCN(C(=O)OC(C)(C)C)CC4)c(C(=O)O)cn3n2)cc1	0	?	31.6µM
COc1cccc(CNC(=O)c2ccc3c(c2)N(Cc2ccc(F)cc2Cl)C(=O)c2ccccc2S3)c1	0	13µM	0
C[C@H](C(=O)c1ccccc1)C(c1ccccc1)N1CCOCC1 (stereo not given in full)	0	0	-
CCN(Cc1ccccc1)C(=O)Nc1ccc2c(c1)N(C)C(=O)c1ccccc1S2	0	0	-
O=C(NCc1ccc2c(c1)OCO2)c1ccc2c(c1)N(Cc1c(F)cccc1Cl)C(=O)c1ccccc1S2	0	10µM	0
N=c1c(C(=O)NCc2ccc(F)cc2)cc2c(=O)n3ccccc3nc2n1CC1CCCO1 (stereo not given)	32µM	?	16µM
CC(C)[C@H](NC(=O)OCc1ccccc1)C(=O)NCc1ccccc1	0	0	-
COCC(C)NC(=O)CSc1nc2ccccc2n1CCc1ccccc1 (stereo not given)	0	0	-
CCOc1cc(C2c3c(-c4cc(C)ccc4O)n[nH]c3C(=O)N2CCCOC(C)C)ccc1O (stereo not given)	0	0	-
COc1ccc(-c2nc3cnc(N4CCN(C)CC4)nc3n(C)c2=O)cc1	0	0	-
O=C(CSc1nnc(CNC(=O)c2c(F)cccc2Cl)o1)Nc1ccccc1F	0	0	-
CCc1ccccc1NC(=O)Cn1c(SCc2ccc(F)cc2)nc2ccncc21	0	0	-
CCOc1ccc(-c2nn3c(-c4cc(-c5ccccc5)n[nH]4)nnc3s2)cc1	-	-	0
COC(=O)Sc1nc(N2CCOCC2)c2c(c1C#N)CC(C)(C)OC2	10µM	15.8µM	15.8µM
CC1CCN(S(=O)(=O)c2ccc3nc(Nc4cccc(C(F)(F)F)c4)ccc3c2)CC1	0	?	-
COc1ccccc1CNC(=O)C1CCN(S(=O)(=O)c2c(C)noc2/C=C/c2c(C)cc(C)cc2C)CC1	0	0	-
Cc1ccc(-c2c(C)cc3oc(=O)cc(-c4ccccc4)c3c2C)cc1	0	?	-
Clc1ccc(-c2nnc(-c3ccco3)nc2N2CCCCC2)cc1	0	0	-
O=C(CCN1C(=O)/C(=C/C=C/c2ccccc2)SC1=S)Nc1nccs1	0	3.2µM	0
COc1ccc(NC(=O)c2ccc3c(=O)n4nc(Nc5ccccc5C)sc4nc3c2)cc1Cl	0	0	-
SMILES	Cruzain Triton	Cruzain inh noDet	Papain counter
COc1ccc(-c2cc(C(F)(F)F)nc(SCC(=O)NCc3ccc(Cl)cc3)n2)cc1	0	0	-
CCCn1c2ccc(F)cc2c2nnc(SCCN(CC)CC)nc21	4.5µM	4µM	25µM
COc1ccc(Br)cc1CNC(=O)c1ccc2c(c1)nc1n2CCCCC1	0	0	-
C=C(C)Cn1c(CCCNC(=O)CC)nc2ccccc21	0	0	-
Cc1cc(C)c(NC(=O)C2CCN(c3nnc(C)c4c(C)n(-c5ccccc5)nc34)CC2)c(C)c1	0	0	-
Cc1ccc(S(=O)(=O)CCc2nnc(NC(=O)c3cccs3)s2)cc1	0	?	-
N#C/C(=C\c1ccc(-c2ccc(Cl)c(C(=O)O)c2)o1)c1nc2ccccc2[nH]1	0	0	-
COc1ccc(CNC(=O)c2ccc3c(c2)NC(=O)C(CS(=O)(=O)Cc2ccccc2Cl)N3)cc1 (stereo not given)	0	0	-
O=C(COC(=O)CCSc1ccccc1Cl)Nc1ccc(F)cc1F	14.1µM	12.6µM	0
O=C(NCCS(=O)(=O)N1CCN(c2ccccc2F)CC1)c1ccccc1C(F)(F)F	0	0	-
Cc1sc2ncnc(Sc3ccccc3C(=O)Nc3ccc(C#N)cc3)c2c1C	0	0	-
CN1C(=O)/C(=N\OC(=O)c2cccc3ccccc23)c2ccccc21	3.2µM	7.9µM	16µM
COc1ccc(-c2nn3c(-c4cc(-c5ccccc5)n[nH]4)nnc3s2)cc1	-	-	0
COc1ccc2c(c1)c1c(c(=O)n(-c3ccc(OC)c(OC)c3)c(=O)n1CC(=O)N1CCCC1)n2C	0	0	-
O=C(O)c1oc(C(=O)O)c(C(=O)O)c1C(=O)O	0	0	-
CCCCCn1c(CCCNC(=O)c2cccc(C)c2)nc2ccccc21	0	?	-
CCCCNC(=O)Cn1c(SCc2ccccc2C)nc2ccncc21	-	-	0
Cn1nnnc1SCCCNCc1cc(Br)ccc1OCc1ccccc1F	0	0	-
CCN(Cc1nc(-c2ccc(OC)c(OC)c2)no1)S(=O)(=O)c1ccc(OC)cc1	0	?	-
O=C(N/N=C/c1cn(-c2cccs2)nc1-c1ccccc1)c1ccccc1Br	0	?	-
